Test results as given in PubChem BioAssay.
Active and inactive are the calls of the source. Unless noted, how the calls were made is not given here.

What was measured:
[1] = tested on: Wnt5a (protein binding on small-molecule microarray); assay: Wnt5a binders on small-molecule microarray, primary screen, biophysical, 635/667 nm fluorescence (AID 1142); conditions: 635 nm fluorescence, higher = more signal;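 further: fluorescence read at 667 nm with signal to noise per printed feature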
[2] = cell viability in Huh7 cells, primary screen, cytotoxicity control for HCV replication inhibitor project, CellTiter-Glo luminescence, basal, 48 h (AID 1143); conditions: Huh7 HCV replicon, higher = more signal, called active from +8 up or from −8 down;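 further: Huh7 hepatoma cells carrying a hepatitis C replication reporter with no stimulus; test concentration not given here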
[3] = P. aeruginosa biofilm formation inhibitors, primary screen, PAO1 strain, BacTiter-Glo luminescence, LB-PBS (AID 1144); conditions: 12 h, higher = more signal
[4] = CREB reporter modulators without forskolin, primary screen, cell-based, PC12, CRE-LacZ reporter, unstimulated (AID 1145); conditions: no forskolin, luminescence, 4.5 h, higher = more signal, called active from +8 up or from −8 down
[5] = CREB reporter modulators under forskolin, primary screen, cell-based, PC12, CRE-LacZ reporter, forskolin-stimulated (AID 1146); conditions: luminescence, 4.5 h, higher = more signal, called active from +8 up or from −8 down;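 further: PC12 cells with 6xCRE LacZ reporter stimulated by forskolin 10 µM; beta-galactosidase reporter signal reflecting CREB driven transcription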
[6] = molecular target: Streptavidin (Streptomyces avidinii) (UniProt P22629); assay: streptavidin binders on small-molecule microarray, primary screen, artefact control for SMM compound annotation, biophysical, 635/667 nm fluorescence (AID 1147); conditions: streptavidin binding, higher = more signal;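 further: signal reflects streptavidin binding to arrayed compounds as a control protein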
Chain of Streptavidin (Streptomyces avidinii) (P22629 whole entry, looked up): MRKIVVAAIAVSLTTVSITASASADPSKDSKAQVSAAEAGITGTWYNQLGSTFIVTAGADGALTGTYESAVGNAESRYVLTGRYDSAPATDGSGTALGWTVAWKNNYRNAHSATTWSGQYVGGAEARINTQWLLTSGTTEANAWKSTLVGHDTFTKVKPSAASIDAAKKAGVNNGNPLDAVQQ

[7] = small-molecule binders of probe aInhba, primary screen, biochemical, small-molecule microarray, 635/667 nm fluorescence (AID 1148); conditions: higher = more signal;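 further: score merges 667nm spot fluorescence with signal-to-noise for antibody binding to printed compounds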
[8] = molecular target: Torsin-1A (Homo sapiens) (UniProt O14656); assay: torsin A binders from cell lysate, primary screen, small-molecule microarray, wild-type, 635/667 nm (AID 1149); conditions: COS7 hTOR1A-WT lysate, 635 nm fluorescence, higher = more signal
Chain of Torsin-1A (Homo sapiens) (O14656 whole entry, looked up): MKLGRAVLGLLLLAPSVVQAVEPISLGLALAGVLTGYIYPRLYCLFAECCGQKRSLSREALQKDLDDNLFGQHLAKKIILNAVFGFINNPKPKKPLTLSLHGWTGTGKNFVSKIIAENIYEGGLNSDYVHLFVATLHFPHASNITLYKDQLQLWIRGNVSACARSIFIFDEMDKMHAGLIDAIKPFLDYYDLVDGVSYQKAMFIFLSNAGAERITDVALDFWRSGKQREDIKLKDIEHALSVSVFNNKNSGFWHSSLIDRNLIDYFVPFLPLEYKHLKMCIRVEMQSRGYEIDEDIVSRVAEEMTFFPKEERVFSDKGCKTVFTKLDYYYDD

[9] = molecular target: Torsin-1A (Homo sapiens) (UniProt O14656); assay: small-molecule binders of mutant TOR1A in lysate, primary screen, cell lysate, small-molecule microarray, COS7 lysate, 635/667 nm fluorescence (AID 1150); conditions: COS7 hTOR1A mutant lysate, 635 nm fluorescence, higher = more signal;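 further: score pools 667 nm emission and signal to noise measuring lysate protein binding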
[10] = tested on: Sonic hedgehog protein (Shh); assay: small-molecule binders of Shh protein, primary screen, biochemical, small-molecule microarray, 635/667 nm fluorescence (AID 1151); conditions: small-molecule microarray binding, 635 nm fluorescence; higher = more signal;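 further: Shh protein binding to compounds spotted on small-molecule microarray slides; score combines spot fluorescence intensity with signal-to-noise across triplicate slides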
[11] = E. coli DRC41 culture turbidity changes, primary screen, E. coli filamentation inducer project, strain DRC41, OD650, 48 h (AID 1152);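 further: E. coli MC1000 strain DRC41 lacking acrAB efflux pump and sulA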; conditions: E. coli DRC41 (acrAB sulA), higher = more signal, called active from +8 up or from −8 down
[12] = small-molecule binders of probe aLefty1, primary screen, biochemical, small-molecule microarray, 635/667 nm fluorescence (AID 1153); conditions: higher = more signal;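 further: score merges spot fluorescence with signal-to-noise ratio from the scanned slide images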
[13] = PSAC antagonists in infected red cells, primary screen, cell-based, P. falciparum Indochina, OD700, 1 h (AID 1154); conditions: P. falciparum Indochina infected RBC osmotic lysis, higher = more signal, called active from +8 up or from −8 down
[14] = PSAC antagonists in infected red cells, primary screen, cell-based, P. falciparum Indochina, OD700, 2 h (AID 1155);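 further: lysis reports solute entry through the parasite surface anion channel PSAC; channel blockers reduce lysis of infected cells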; conditions: P. falciparum Indochina infected erythrocytes, osmotic lysis OD700; higher = more signal, called active from +8 up or from −8 down
[15] = osmotic lysis modulators in infected erythrocytes, primary screen, PSAC antagonist project, cell-based, P. falciparum Indochina, OD700, 3 h (AID 1156); conditions: higher = more signal, called active from +8 up or from −8 down
[16] = PSAC antagonists in infected red cells, primary screen, cell-based, P. falciparum Indochina, OD700, 18 h (AID 1157); conditions: P. falciparum Indochina infected erythrocytes, osmotic lysis OD700, 18 h; higher = more signal, called active from +8 up or from −8 down
[17] = modulators of S6 phosphorylation in cells, primary screen, cell-based, A549, cytoblot, luminescence, serum-stimulated (AID 1158); conditions: A549 phospho-S6 cytoblot, 5 h, higher = more signal;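 further: serum-stimulated A549 lung adenocarcinoma cells; signal is phosphorylated S6 detected by cytoblot immunostaining with HRP secondary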
[18] = molecular target: NADPH oxidase 2 (Homo sapiens) (UniProt P04839); assay: NOX2-dependent H2O2 signal modulators, primary screen, NOX inhibitor project, cell-based, HEK293-NOX2, PMA-stimulated, Amplex Red fluorescence (AID 1159); conditions: 45 min, higher = more signal, called active from +8 up or from −8 down; further: test concentration not given here
Chain of NADPH oxidase 2 (Homo sapiens) (P04839 whole entry, looked up): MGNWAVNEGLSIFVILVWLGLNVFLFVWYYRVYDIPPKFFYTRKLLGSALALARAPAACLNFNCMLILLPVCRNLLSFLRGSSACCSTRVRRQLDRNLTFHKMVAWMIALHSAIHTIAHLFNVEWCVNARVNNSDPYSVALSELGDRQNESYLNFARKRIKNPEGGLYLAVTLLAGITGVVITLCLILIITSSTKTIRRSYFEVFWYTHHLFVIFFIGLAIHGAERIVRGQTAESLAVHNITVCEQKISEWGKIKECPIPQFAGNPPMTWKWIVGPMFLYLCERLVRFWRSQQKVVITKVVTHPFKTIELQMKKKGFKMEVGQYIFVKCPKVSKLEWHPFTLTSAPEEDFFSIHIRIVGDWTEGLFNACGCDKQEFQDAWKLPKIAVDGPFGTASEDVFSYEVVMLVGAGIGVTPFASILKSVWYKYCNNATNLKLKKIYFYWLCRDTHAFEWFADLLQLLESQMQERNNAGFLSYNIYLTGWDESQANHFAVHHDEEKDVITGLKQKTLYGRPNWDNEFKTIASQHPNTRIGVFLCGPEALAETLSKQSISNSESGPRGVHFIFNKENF

[19] = molecular target: NADPH oxidase 4 (Homo sapiens) (UniProt Q9NPH5); assay: NOX4-dependent H2O2 signal modulators, primary screen, NOX inhibitor project, cell-based, HEK293-NOX4, tetracycline-induced, Amplex Red fluorescence (AID 1160); conditions: 45 min, higher = more signal, called active from +8 up or from −8 down
Chain of NADPH oxidase 4 (Homo sapiens) (Q9NPH5 whole entry, looked up): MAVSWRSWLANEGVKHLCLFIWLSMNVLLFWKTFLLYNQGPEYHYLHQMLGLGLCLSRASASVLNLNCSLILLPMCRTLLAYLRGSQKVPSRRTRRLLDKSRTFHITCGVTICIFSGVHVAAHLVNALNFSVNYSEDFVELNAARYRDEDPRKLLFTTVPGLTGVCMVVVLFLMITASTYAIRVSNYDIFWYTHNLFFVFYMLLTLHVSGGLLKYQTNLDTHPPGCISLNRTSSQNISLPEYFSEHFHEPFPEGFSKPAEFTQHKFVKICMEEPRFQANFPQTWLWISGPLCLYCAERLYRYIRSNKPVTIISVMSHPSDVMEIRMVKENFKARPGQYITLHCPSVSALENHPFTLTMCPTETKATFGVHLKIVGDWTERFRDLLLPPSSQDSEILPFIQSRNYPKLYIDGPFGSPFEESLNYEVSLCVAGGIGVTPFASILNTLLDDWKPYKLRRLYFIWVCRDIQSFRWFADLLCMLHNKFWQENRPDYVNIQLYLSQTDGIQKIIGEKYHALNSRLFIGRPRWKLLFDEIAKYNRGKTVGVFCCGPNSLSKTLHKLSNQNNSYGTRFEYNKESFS

[20] = molecular target: NADPH oxidase 5 (Homo sapiens) (UniProt Q96PH1); assay: NOX5-dependent H2O2 signal modulators, primary screen, NOX inhibitor project, cell-based, HEK293-NOX5, Amplex Red fluorescence (AID 1161); conditions: HEK293-NOX5, ionomycin, 45 min, higher = more signal
Chain of NADPH oxidase 5 (Homo sapiens) (Q96PH1 whole entry, looked up): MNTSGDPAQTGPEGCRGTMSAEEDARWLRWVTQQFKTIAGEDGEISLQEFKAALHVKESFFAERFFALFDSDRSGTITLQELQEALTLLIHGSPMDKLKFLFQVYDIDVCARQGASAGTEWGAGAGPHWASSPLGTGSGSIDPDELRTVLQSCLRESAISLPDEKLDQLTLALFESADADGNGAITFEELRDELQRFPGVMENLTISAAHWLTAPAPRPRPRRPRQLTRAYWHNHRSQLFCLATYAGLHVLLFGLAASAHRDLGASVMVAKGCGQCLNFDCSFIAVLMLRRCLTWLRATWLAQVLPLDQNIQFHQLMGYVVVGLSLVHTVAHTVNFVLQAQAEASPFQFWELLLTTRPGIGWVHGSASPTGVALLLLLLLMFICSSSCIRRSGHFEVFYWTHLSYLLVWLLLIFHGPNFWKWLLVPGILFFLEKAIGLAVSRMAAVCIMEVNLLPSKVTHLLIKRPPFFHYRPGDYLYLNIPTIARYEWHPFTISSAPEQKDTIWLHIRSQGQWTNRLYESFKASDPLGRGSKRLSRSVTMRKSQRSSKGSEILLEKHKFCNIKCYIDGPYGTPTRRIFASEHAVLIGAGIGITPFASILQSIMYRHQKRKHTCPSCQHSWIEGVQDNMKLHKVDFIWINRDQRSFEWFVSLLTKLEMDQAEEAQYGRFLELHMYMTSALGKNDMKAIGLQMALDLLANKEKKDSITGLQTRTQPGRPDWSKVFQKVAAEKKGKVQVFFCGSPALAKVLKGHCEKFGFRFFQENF

Row | Compound | composite z-score [1] | z-score [2] | z-score [3] | z-score [4] | z-score [5] | composite z-score [6] | composite z-score [7] | composite z-score [8] | composite z-score [9] | composite z-score [10] | z-score [11] | composite z-score [12] | z-score [13] | z-score [14] | z-score [15] | z-score [16] | z-score [17] | z-score [18] | z-score [19] | z-score [20]
1 | C=CC[C@@]1(C(=O)N(C)C)N=C(c2ccc(OCCCO)cc2)O[C@@H]1c1ccccc1N=[N+]=[N-] | 0.554 | -2.25 (inactive) | 0.557 (inactive) | 0.227 (inactive) | -0.825 (inactive) | 1.28 | 0.274 | 0.722 | 1.03 | 0.264 | 0.722 (inactive) | 0.57 | 33 (active) | 28.9 (active) | 3.29 (inactive) | 8.39 (active) | -0.195 | -1.12 (inactive) | 0.475 (inactive) | 0.446
2 | CC(C)N1C(=O)[C@@]2(Cc3ccccc31)c1ccccc1C(=O)N(C1CCCCC1)[C@H]2c1ccc(CO)cc1 | 0.0034 | -0.8 (inactive) | -0.868 (inactive) | -0.141 (inactive) | 0.815 (inactive) | -0.169 | -0.0987 | -0.245 | 0.333 | 1.99 | 0.04 (inactive) | -0.101 | 0.206 (inactive) | 0.195 (inactive) | 0.516 (inactive) | 0.378 (inactive) | 0.0252 | 0.111 (inactive) | 0.217 (inactive) | -0.638
3 | O=C1c2ccccc2[C@@]2(Cc3ccccc3N(CCN3CCOCC3)C2=O)[C@H](c2ccc(CO)cc2)N1Cc1ccccc1 | -0.465 | -1.24 (inactive) | -1.33 (inactive) | 0.208 (inactive) | -0.297 (inactive) | -0.383 | -0.231 | 0.437 | 0.456 | -0.613 | 1.04 (inactive) | -0.0479 | 0.884 (inactive) | -0.273 (inactive) | -0.378 (inactive) | 0.646 (inactive) | 0.215 | 0.0706 (inactive) | -0.582 (inactive) | -0.606
4 | CC(C)(C)C(=O)N[C@@H](c1ccc(Cl)cc1)[C@]1(C)C[C@H]1C1CCCCC1 | 0.182 | -2.95 (inactive) | -0.153 (inactive) | 0.197 (inactive) | 0.456 (inactive) | 2.44 | 0.634 | 0.895 | 1.18 | -0.546 | -0.913 (inactive) | 1.06 | 0.671 (inactive) | 0.418 (inactive) | 0.0711 (inactive) | 0.887 (inactive) | -0.191 | -0.0125 (inactive) | -1.05 (inactive) | -0.0713
5 | Cc1ccc(S[C@]2(C(=O)NCC(C)C)CC(=O)N(Cc3cc(C(F)(F)F)cc(C(F)(F)F)c3)[C@@H]2c2ccc(CO)cc2I)cc1 | -0.0088 | -1.19 (inactive) | -0.486 (inactive) | 0.441 (inactive) | 0.845 (inactive) | -0.634 | 0.0173 | -1.72 | -0.913 | -1.05 | -0.336 (inactive) | 0.12 | 2.53 (inactive) | -0.449 (inactive) | 0.767 (inactive) | 0.278 (inactive) | -0.301 | 2.07 (inactive) | -1.39 (inactive) | -0.95
6 | C#CCN(CC1=CCCCC1)[C@H](c1ccccc1Br)[C@@H](O)Cc1ccccc1 | -0.0365 | -1.5 (inactive) | 0.0281 (inactive) | 2.21 (inactive) | 0.219 (inactive) | -0.949 | -0.159 | 1.07 | 0.962 | -0.515 | 1.5 (inactive) | -0.0547 | 3.02 (inactive) | 0.849 (inactive) | 0.372 (inactive) | 0.109 (inactive) | 0.114 | -0.456 (inactive) | 0.191 (inactive) | -1.45
7 | CN1C(=O)C2C=CC(C(O)c3ccc(-c4ccccc4)s3)N(N(c3ccccc3)c3ccccc3)C2C1=O (stereo not given) | 0.123 | -0.0598 (inactive) | -0.468 (inactive) | -0.14 (inactive) | -0.101 (inactive) | 1.14 | 0.12 | 0.91 | -0.0126 | 0.409 | -0.562 (inactive) | 0.2 | 3.38 (inactive) | 2.19 (inactive) | 0.977 (inactive) | 1.32 (inactive) | -1.12 | 1.1 (inactive) | 0.963 (inactive) | -1.15
8 | CCOC(=O)C=Cc1cc([N+](=O)[O-])ccc1O | -0.128 | -4.44 (inactive) | -0.283 (inactive) | 0.173 (inactive) | -2.08 (inactive) | 0.572 | -0.0523 | 0.437 | 0.328 | -0.117 | -1.72 (inactive) | -0.104 | 26 (active) | 11.8 (active) | 2.13 (inactive) | -0.816 (inactive) | 2.41 | -4.11 (inactive) | -2.98 (inactive) | -3.76
